Compound activity from PubChem BioAssay.
Luciferase inh: Firefly luciferase inhibition profiling of diverse chemical library using quantitative high-throughput screening. purified P. pyralis luciferase, luminescence, biochemical. Potency, µM (doses to about 115 µM), hits mostly inhibitors. AID 1347043, 2019. Luciferin 4-monooxygenase (Photinus pyralis), P08659. 2.5% of 76,000 active; further: nearly all actives have a fitted effect of over 65% in size
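Purified 10nM P. pyralis luciferase with 10uM D-luciferin and 10uM ATP in 50mM Tris acetate pH 7.5, 10mM Mg acetate, 0.01% Tween-20, 0.05% BSA. qHTS titration; luminescence read by CCD imager.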
NPR1 antag: Natriuretic polypeptide receptor (hNpr1) antagonism - Primary qHTS | Atrial natriuretic peptide receptor 1 (Homo sapiens), P16066 | HEK293 hNpr1 GloSensor cGMP, ANP-stimulated luminescence | Potency, µM (doses to about 46.3 µM), hits mostly inhibitors | 1.6% of 76,000 active; calls by dose curve; further: nearly all actives have a fitted effect of over 60% in size
Target sequence (P16066 whole entry, looked up): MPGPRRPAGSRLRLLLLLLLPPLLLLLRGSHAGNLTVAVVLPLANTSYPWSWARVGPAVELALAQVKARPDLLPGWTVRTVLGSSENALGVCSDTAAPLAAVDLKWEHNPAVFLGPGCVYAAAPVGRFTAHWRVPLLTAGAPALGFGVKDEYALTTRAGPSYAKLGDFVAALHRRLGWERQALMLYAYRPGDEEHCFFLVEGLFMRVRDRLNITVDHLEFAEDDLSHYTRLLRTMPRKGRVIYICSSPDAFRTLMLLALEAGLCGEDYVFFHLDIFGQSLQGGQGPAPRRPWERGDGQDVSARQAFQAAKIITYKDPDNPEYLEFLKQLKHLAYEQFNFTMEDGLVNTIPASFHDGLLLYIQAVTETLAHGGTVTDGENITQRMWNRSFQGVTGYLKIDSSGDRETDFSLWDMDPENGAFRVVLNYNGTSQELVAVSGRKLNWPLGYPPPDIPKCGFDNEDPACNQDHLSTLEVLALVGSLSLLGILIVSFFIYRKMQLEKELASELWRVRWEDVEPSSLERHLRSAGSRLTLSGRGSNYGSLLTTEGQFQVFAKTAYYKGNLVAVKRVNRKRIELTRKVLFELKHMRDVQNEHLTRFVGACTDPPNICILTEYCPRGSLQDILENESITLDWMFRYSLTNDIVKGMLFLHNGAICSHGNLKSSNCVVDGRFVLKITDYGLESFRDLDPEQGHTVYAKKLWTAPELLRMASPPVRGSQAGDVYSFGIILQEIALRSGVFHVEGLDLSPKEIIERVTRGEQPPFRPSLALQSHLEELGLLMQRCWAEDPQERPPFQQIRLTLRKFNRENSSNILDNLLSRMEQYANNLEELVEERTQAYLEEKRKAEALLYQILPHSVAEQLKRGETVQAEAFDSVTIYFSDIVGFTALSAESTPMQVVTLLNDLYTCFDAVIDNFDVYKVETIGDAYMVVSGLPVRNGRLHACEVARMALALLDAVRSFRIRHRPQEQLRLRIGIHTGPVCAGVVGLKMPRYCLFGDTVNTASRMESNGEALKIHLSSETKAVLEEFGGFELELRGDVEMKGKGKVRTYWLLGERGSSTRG
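Compound pre-incubated 30 min at room temperature on GloSensor-loaded HEK293 cells stably carrying hNpr1 and the pGS-40F cGMP biosensor. Stimulation uses hNppA at 0.1 nM final; luminescence is taken at baseline and 20 min post-agonist.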
HEK293 tox: Cytotoxic Profiling in HEK 293 Cell Line of Diverse Libraries Using Quantitative High-Throughput Screening | HEK 293 viability, ATP luminescence (CellTiter-Glo), 48-72 h | 6.6% of 94,000 active | Potency, µM (doses to about 115 µM), actives largely listed as inhibitors | AID 1345083, 2018; further: nearly all actives have a fitted effect of over 60% in size
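HEK 293 cells seeded at 250 cells/well were exposed to compound for 48 or 72 hr at 37 degree Celsius. Viability taken as ATP content by CellTiter-Glo luminescence.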
NIH3T3 tox: Cytotoxic Profiling in NIH 3T3 Cell Line of Diverse Libraries Using Quantitative High-Throughput Screening. 4.3% of 94,000 active. AID 1345082, 2018. NIH 3T3 viability, CellTiter-Glo ATP luminescence, 48-72 h. Potency, µM (top dose mostly 96.7 µM), most hits filed as inhibitors; further: nearly all actives have a fitted effect of over 55% in size
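Luminescent ATP readout (CellTiter-Glo, 10 min RT) after 48 or 72 hr compound exposure of NIH 3T3 cells seeded at 400 cells/well in 1536-well format; quantitative HTS.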
Hits are given with their value. Compounds with a hit are over-represented: about 11% of the library has one in this group of screens. Unless noted, the call rests on the fitted dose curve; in most records, active means well fitted curve in the direction sought with a large enough effect; inconclusive means small, poorly fitted or top-dose-only effect, or another doubt; inactive means no such curve, though single readings can be large; an effect the other way counts as inactive or inconclusive.

`NCc1cccc(-c2cccc(Cl)c2)c1` gave HEK293 tox inconclusive and NIH3T3 tox 89µM.
For CNC(=O)c1cc(C)nc2onc(C3CCCN3C(=O)c3ccccc3Cl)c12 (configuration not stated) the results were HEK293 tox inactive and NIH3T3 tox inactive.
Screening COc1ccc(-c2[nH]nc3ncc(-c4cccnc4)nc23)c(C)c1 returned Luciferase inh inactive, NPR1 antag inactive, HEK293 tox inconclusive and NIH3T3 tox 28µM.
O=[S+]1([O-])NC2(CCN(CC3CC3)C2)CNc2ccccc21 (configuration not stated) was read as Luciferase inh inactive, NPR1 antag inactive, HEK293 tox inconclusive and NIH3T3 tox inactive.
COC[C@@H]1CN(C(=O)c2ccc3ccccc3n2)C[C@H]1c1ccncc1 was read as Luciferase inh inactive, NPR1 antag inactive, HEK293 tox inactive and NIH3T3 tox inactive.
For O=C(Nc1ccc2c(c1)OCCO2)N1CCN(C(=O)N2CC3CC(C2)[C@H]2CCCC(=O)N2C3)CC1 (some centres not stated) the results were Luciferase inh inactive, NPR1 antag inactive, HEK293 tox inactive and NIH3T3 tox inactive.
`CN1CC(=O)N(C2CCCNCC2)Cc2c(NCCCO)ncnc21` (configuration not stated) gave HEK293 tox inactive and NIH3T3 tox inactive.
`CCN1c2cc(C(=O)NCc3cccc(Br)c3)ccc2C(=O)N2CCCCC21` (configuration not stated) gave Luciferase inh inactive, NPR1 antag inactive, HEK293 tox 31.6µM and NIH3T3 tox inconclusive.
For CCN(Cc1ccccc1)C(=O)C1CCN(c2cnn(C)c(=O)c2)C1 (configuration not stated) the results were HEK293 tox inactive and NIH3T3 tox inactive.
`COc1ccc(OCc2cc(C(=O)NCCc3nc(C)c(C)s3)no2)c(Cl)c1` gave Luciferase inh inconclusive, NPR1 antag inactive, HEK293 tox 32µM and NIH3T3 tox inconclusive.
Screening COc1ccccc1C(=O)N1CCC2(CC1)COc1ccccc1[S+](=O)([O-])N2 returned HEK293 tox inactive and NIH3T3 tox inactive.
Screening O=C(c1ccncc1)N1CCC(Cc2nc(-c3ccccc3)n[nH]2)CC1 returned Luciferase inh inactive, NPR1 antag inactive, HEK293 tox inactive and NIH3T3 tox inactive.
Screening O=C(NCCC1=CCCCC1)C1CCN(C(=O)c2ncn3c2COC(c2ccccc2)C3)CC1 (configuration not stated) returned Luciferase inh 2µM, NPR1 antag inactive, HEK293 tox inactive and NIH3T3 tox inactive.
For COc1ccc(-c2nnc(C[C@@H]3C[C@@H](C(C)C)[C@H](CN(C)CCC#N)C=C3C)o2)cc1 the results were Luciferase inh inactive, NPR1 antag inconclusive, HEK293 tox 63.1µM and NIH3T3 tox 89.1µM.
`O=C(c1cccc(O)c1)N1CCCC(CCc2cccc(C(F)(F)F)c2)C1` (configuration not stated) gave Luciferase inh inactive, NPR1 antag inactive, HEK293 tox 40µM and NIH3T3 tox inconclusive.
`O=C(Cc1cccc(F)c1)N1CCC(n2cc(-c3nc(-c4ccccc4)no3)nn2)CC1` gave Luciferase inh inactive, NPR1 antag inactive, HEK293 tox inactive and NIH3T3 tox inactive.
Screening O=C(Cc1c[nH]c2ncc(-c3ccncc3)cc12)N1CCOCC1 returned Luciferase inh inactive, NPR1 antag inactive, HEK293 tox inactive and NIH3T3 tox inconclusive.
Screening O=C(Cc1ccc(F)cc1)N1CCC2(CC1)CCN(CCc1ccccc1)c1ccccc1O2 returned Luciferase inh inactive, NPR1 antag inactive, HEK293 tox 45µM and NIH3T3 tox inconclusive.
For COc1ccccc1C(=O)NC[C@@H]1C=C(C)[C@H](Cc2nc3ccccc3[nH]2)C[C@H]1C(C)C the results were Luciferase inh inactive, NPR1 antag inconclusive, HEK293 tox inconclusive and NIH3T3 tox 32µM.
For COc1ccc(-c2ccc3ncc(Nc4ccccc4C)n3n2)cn1 the results were Luciferase inh inactive, NPR1 antag inactive, HEK293 tox inconclusive and NIH3T3 tox 89.1µM.
`CC(=O)NC1CCCN(Cc2ccc(-c3cncnc3)cc2)C1` (configuration not stated) gave HEK293 tox inactive and NIH3T3 tox inactive.
`Cn1cnc(S(=O)(=O)N2CC(c3nc(CCOCC4CC4)no3)C2)c1` gave HEK293 tox inactive and NIH3T3 tox inactive.
